# Reference: PubChem BioAssay AID1490 (National Center for Advancing Translational Sciences (NCATS), 2009)
# The campaign covered roughly 310,000 compounds. About 11,000 (3.5%) were called active. About 4% were inconclusive and are not listed. Calls come from the whole dose curve; as a rule, active = well fitted inhibition curve with a large enough effect; inconclusive = small, poorly fitted or top-dose-only effect, or another doubt; inactive = no such curve, though single readings can be large or run the other way. What follows is part of a selection rich in actives, with near analogues and random picks from the rest.
# Target: 4'-phosphopantetheinyl transferase ffp (Bacillus subtilis) (UniProt Q9F4F7)
# Assay: qHTS Assay for Inhibitors of Bacillus subtilis Sfp phosphopantetheinyl transferase (PPTase);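 note: the enzyme is Sfp with the accession as filed and its product quenches rhodamine fluorescence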;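 for largest response in the series, negative = inhibition: 0% = enzyme reaction without inhibitor and -100% = no enzyme wells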
# Details: Biochemical Sfp PPTase activity
# Outline: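 Reaction rates are the 30-min fluorescence difference (ex 525, em 598 nm) in wells containing 15 nM Sfp, 5 uM rhodamine-CoA and 12.5 uM BHQ-2-YbbR at pH 7.6 with 10 mM MgCl2.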
# Potency is the fitted concentration of half-maximal effect.
SMILES,"largest response in the series, negative = inhibition",Potency
CCc1ccnc(NC(=O)Nc2ccc(OCc3ccccc3)cc2)c1,-0.979% (inactive),–
Cn1c(=O)[nH]c(=O)c2c1nc(Br)n2CCCCSc1nc2ccccc2o1,3.31% (inactive),–
Cc1nnc(SCC(N)=O)n1CC1CCCO1 (stereo not given),13.7% (inactive),–
CC(C)C(=O)Nc1nnc(SCC(=O)N2C(C)CCCC2C)s1 (stereo not given),-17.7% (inactive),–
N#C/C(=C/c1ccc(N2CCCCC2)o1)C(=O)NCCc1c[nH]c2ccccc12,-16.2% (inactive),–
COC(=O)c1ccc(N2CCOCC2)c(NC(=O)c2ccc(Br)o2)c1,6.59% (inactive),–
O=S(=O)(/N=C(/Nc1ccccn1)c1ccccc1)c1ccc(Cl)cc1,27.1% (inactive),–
CN(Cc1ccccc1)C(=O)C1CCCN(c2ncnc3c2nc2n3CCCCC2)C1 (stereo not given),-5.59% (inactive),–
Cc1ccc(N2C(=O)CC(Nc3cccc4ccccc34)C2=O)cc1 (stereo not given),3.72% (inactive),–
COc1ccc(OCc2nnc3n2N=C(c2ccccc2)C(CC(=O)O)S3)cc1 (stereo not given),–,4.47 µM (active)
COC(=O)/C(=C\Nc1ccccc1)NC(=O)c1ccc(Cl)cc1Cl,–,79.4 µM (active)
COc1ccc(N2CCC(N3CCN(C)C(CCO)C3)CC2)cc1 (stereo not given),-5.05% (inactive),–
CC(NS(=O)(=O)c1ccc(Br)cc1)C(=O)NCC1CCCO1 (stereo not given),16.5% (inactive),–
CC[C@@]12C=C(/C=C/c3ccccc3)[C@](CC)(C1)[C@H](c1ccccc1)CC2=O,-22.6% (inactive),–
Cc1ccc(-c2ccnc3[nH]n(-c4ccccc4)c(=O)c23)cc1,9.66% (inactive),–
COC1=C/C(=C/c2c(N)n3nc(CC(=O)N4CCOCC4)sc3nc2=O)C=CC1=O,-2.99% (inactive),–
O=[N+]([O-])c1ccc(N2CCN(c3ccc(O)cc3)CC2)c(Cl)c1,–,50.1 µM (active)
COC(CNC(=O)c1ccc2c(c1)ncn2-c1cc(C)cc(C)c1)OC,8.91% (inactive),–
CN(C)/C=C1/C(=O)Nc2ccccc21,-6.73% (inactive),–
CC(C)(C)c1ccc(NC(=O)NCc2ccco2)cc1,8.16% (inactive),–
CC(=O)c1c(-c2ccccc2)c2ccccc2[nH]c1=O,28.5% (inactive),–
COc1ccc(/C=C2\SC(=S)N(CCC(=O)Nc3cccc(C(=O)O)c3)C2=O)cc1OC,-8.44% (inactive),–
CCOCCOC(=O)C(C)Oc1ccc(Oc2ncc(C(F)(F)F)cc2Cl)cc1 (stereo not given),-1.26% (inactive),–
Cc1c(CC(=O)NCC(=O)NCC(=O)O)c(=O)oc2cc3oc4c(c3cc12)CCCC4,-20.1% (inactive),–
CC(C)CCNc1nc(N2CCCC2)c2c(c1C#N)CCN(C)C2,–,70.8 µM (active)
O=c1nc(N/N=C/c2ccco2)cn[nH]1,–,31.6 µM (active)
CC1(c2ccc3ccccc3c2)NC(=O)NC1=O (stereo not given),12% (inactive),–
Cc1ccc(CCN2CC(C(=O)NCCc3ccccc3)CC2=O)cc1 (stereo not given),20.9% (inactive),–
Cn1nccc1C(=O)NC1CCCc2c1cnn2-c1ccc(F)cc1F (stereo not given),12.2% (inactive),–
Cc1cc(=O)[nH]c(N/N=C/c2c(C)nn(-c3ccccc3Cl)c2Cl)n1,-9.72% (inactive),–
